Holding throughout (assay): DAPPL (digital affinity profiling via proximity ligation, sequencing); 10 mM Tris-HCl pH 7.5, 50 mM NaCl, 1 mM DTT, 4% glycerol, room temperature, 30 min; GST-TFs on glutathione beads, 16-mer random dsDNA library, 0.1% formaldehyde crosslink after washing; high values mean tight binding
Common to all, as to details: protein: recombinant; tags: N-terminal GST; dsDNA, one strand shown

For one experiment, the target named is T1, FLI1 (Homo sapiens, UniProt Q01543 1-452).
T1 sequence: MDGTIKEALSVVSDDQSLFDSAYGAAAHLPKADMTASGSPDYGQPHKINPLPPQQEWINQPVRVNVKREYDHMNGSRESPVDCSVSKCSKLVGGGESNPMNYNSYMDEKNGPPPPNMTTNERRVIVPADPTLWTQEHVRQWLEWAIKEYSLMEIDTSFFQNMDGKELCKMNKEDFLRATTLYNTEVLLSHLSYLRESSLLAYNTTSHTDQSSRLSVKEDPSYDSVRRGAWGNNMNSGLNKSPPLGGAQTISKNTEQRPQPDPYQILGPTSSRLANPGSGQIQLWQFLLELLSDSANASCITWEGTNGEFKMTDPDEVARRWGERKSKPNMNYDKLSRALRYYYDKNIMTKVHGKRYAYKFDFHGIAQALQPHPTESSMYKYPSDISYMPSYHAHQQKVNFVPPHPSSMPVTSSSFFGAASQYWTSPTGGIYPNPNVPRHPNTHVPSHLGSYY
The procedure, abridged: (§1)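 Each value of binding signal is a hexamer's read frequency for a factor divided by the same hexamer's frequency in the tag-only sample. Barcoded, bead-captured GST fusions of human transcription factors made in yeast were pooled with that sample and incubated with 200 nmole of a random double-stranded 16-mer DNA library in Tris/NaCl/DTT/glycerol buffer at room temperature for 30 min. Washing, 0.1% formaldehyde crosslinking, proximity ligation, PCR and Illumina NextSeq500 sequencing followed.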

A further experiment has as its target T2, ELK1 (Homo sapiens, UniProt P19419 1-428).
T2 sequence: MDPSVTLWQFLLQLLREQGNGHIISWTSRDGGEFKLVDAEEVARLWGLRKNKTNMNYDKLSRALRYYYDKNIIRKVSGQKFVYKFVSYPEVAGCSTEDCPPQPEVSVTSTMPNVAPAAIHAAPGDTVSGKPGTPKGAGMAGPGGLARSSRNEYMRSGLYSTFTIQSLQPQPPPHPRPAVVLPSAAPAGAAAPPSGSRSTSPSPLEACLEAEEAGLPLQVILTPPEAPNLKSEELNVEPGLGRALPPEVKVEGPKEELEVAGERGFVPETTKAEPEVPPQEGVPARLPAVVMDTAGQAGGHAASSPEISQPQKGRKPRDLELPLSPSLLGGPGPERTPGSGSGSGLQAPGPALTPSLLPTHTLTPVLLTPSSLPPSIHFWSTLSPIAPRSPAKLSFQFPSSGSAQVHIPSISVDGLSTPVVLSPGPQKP
The procedure, abridged:
as §1

Another experiment concerns the target T3, GABPA (Homo sapiens, UniProt Q06546 1-454).
T3 sequence: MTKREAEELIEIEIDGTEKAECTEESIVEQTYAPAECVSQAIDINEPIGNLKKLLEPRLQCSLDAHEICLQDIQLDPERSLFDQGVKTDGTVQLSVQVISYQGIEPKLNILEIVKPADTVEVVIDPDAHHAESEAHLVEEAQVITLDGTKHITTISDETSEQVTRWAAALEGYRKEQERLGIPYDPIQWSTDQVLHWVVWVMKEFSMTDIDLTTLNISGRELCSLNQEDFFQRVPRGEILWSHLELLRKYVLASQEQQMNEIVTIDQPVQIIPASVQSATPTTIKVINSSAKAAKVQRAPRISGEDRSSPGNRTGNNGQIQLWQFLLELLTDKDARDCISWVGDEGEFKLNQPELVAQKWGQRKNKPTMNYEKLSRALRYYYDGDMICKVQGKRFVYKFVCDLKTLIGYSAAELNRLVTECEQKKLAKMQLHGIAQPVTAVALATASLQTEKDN
The procedure, abridged: as §1

The next experiment deals with T4, ERG (Homo sapiens, UniProt P11308 1-479).
T4 sequence: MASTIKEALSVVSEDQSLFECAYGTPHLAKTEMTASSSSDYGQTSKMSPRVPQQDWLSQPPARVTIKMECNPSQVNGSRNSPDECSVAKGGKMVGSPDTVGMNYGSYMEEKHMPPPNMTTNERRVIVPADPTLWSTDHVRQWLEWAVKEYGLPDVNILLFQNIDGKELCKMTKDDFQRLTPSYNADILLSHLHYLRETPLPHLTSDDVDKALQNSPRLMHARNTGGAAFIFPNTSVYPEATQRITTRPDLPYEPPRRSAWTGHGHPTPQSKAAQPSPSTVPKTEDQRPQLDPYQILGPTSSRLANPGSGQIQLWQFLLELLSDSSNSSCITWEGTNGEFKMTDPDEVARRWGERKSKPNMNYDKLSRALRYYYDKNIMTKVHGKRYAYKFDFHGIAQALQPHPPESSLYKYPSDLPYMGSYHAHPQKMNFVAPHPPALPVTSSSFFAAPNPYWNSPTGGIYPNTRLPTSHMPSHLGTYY
In short, it runs like this: as §1

In a further experiment the target is ELF1 (Homo sapiens, UniProt P32519 1-619). In short, it runs like this: as §1
The target in another experiment is T5, EHF (Homo sapiens, UniProt Q9NZC4 1-300).
T5 sequence: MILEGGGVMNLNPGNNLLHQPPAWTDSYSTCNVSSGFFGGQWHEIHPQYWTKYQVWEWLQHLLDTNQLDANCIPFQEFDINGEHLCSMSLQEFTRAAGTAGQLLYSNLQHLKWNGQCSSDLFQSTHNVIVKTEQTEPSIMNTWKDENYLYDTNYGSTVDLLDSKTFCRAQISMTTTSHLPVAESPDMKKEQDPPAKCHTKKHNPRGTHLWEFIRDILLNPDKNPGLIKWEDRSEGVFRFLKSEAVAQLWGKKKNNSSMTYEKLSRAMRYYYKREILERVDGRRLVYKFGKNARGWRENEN
The procedure, abridged: as §1

In a further experiment the target is SPI1 (Homo sapiens, UniProt P17947 1-270). In short, it runs like this:
as §1

The target in another experiment is SPIB (Homo sapiens, UniProt Q01892 1-262). The procedure, abridged:
as §1

Another experiment has as its target T6, FEV (Homo sapiens, UniProt Q99581 1-238).
T6 sequence: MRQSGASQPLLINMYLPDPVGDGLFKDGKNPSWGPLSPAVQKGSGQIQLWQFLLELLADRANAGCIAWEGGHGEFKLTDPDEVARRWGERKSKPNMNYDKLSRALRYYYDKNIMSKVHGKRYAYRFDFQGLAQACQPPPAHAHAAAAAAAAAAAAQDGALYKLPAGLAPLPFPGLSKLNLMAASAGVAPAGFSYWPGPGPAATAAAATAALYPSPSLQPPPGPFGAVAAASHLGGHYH
The procedure, abridged: as §1

In a further experiment the target is ETV5 (Homo sapiens, UniProt P41161 1-510). In short, it runs like this:
as §1

In another experiment the target is T7, SPIC (Homo sapiens, UniProt Q8N5J4 1-248).
T7 sequence: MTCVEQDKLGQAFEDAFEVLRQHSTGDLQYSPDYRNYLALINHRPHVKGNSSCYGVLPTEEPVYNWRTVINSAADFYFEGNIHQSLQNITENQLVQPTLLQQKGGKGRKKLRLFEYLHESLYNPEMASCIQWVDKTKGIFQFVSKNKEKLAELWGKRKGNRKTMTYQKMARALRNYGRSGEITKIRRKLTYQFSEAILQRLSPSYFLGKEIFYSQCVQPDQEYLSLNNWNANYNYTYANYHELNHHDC
In short, it runs like this: as §1

The target of the next experiment is ELF4 (Homo sapiens, UniProt Q99607 1-663). In short, it runs like this:
as §1

The target of the next experiment is T8, ELK4 (Homo sapiens, UniProt P28324-2 1-405).
T8 sequence: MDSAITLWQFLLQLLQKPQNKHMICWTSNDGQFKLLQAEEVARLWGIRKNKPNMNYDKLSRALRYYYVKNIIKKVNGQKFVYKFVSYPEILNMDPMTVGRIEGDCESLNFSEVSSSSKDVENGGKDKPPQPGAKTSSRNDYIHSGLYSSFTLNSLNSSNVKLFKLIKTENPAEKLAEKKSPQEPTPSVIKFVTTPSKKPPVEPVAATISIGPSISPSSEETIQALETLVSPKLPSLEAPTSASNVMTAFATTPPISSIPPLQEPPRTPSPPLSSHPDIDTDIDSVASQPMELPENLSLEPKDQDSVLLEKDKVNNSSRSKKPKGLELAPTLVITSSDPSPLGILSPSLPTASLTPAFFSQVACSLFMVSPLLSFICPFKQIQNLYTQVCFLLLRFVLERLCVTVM
The procedure, abridged:
as §1

Another experiment has as its target T9, ETV2 (Homo sapiens, UniProt O00321 1-342).
T9 sequence: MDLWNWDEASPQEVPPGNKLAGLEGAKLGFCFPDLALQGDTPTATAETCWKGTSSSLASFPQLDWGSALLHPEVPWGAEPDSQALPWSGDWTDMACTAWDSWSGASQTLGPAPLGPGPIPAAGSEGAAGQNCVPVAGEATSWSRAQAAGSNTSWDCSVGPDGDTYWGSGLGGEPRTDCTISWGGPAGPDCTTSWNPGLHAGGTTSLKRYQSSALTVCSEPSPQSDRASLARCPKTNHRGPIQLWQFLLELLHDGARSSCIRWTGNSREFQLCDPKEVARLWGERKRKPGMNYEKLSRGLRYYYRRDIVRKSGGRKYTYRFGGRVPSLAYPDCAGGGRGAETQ
In short, it runs like this:
as §1

The next experiment addresses T10, ELF3 (Homo sapiens, UniProt P78545 1-371).
T10 sequence: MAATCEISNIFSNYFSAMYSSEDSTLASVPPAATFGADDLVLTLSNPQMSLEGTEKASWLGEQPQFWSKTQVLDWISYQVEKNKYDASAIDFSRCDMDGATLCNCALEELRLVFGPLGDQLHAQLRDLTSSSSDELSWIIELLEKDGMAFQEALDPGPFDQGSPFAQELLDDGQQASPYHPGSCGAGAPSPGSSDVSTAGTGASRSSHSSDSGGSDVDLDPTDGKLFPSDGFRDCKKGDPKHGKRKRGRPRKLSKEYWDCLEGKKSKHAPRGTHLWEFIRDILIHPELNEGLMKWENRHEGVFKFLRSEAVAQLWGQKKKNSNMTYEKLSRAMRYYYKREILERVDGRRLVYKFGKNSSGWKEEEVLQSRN
The procedure, abridged: as §1

Another experiment has as its target ETV1 (Homo sapiens, UniProt P50549 1-477). The procedure, abridged:
as §1

The next experiment addresses T11, ELK3 (Homo sapiens, UniProt P41970 1-407).
T11 sequence: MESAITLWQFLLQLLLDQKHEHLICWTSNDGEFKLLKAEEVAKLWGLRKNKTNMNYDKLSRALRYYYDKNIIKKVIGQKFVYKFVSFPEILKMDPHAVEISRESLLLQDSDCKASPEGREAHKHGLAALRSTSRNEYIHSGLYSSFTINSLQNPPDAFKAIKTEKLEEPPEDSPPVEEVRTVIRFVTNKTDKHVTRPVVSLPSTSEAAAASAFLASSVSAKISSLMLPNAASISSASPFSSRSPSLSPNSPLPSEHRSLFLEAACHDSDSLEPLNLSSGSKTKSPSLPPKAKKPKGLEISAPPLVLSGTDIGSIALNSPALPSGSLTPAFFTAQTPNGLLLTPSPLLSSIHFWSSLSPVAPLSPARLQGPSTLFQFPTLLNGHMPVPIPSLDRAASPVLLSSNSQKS
In short, it runs like this:
as §1

From article PMC7862700, “An all-to-all approach to the identification of sequence-specific readers for epigenetic DNA modifications on cytosine” come the findings set out here.

Sequence of SPIB (Q01892 whole entry): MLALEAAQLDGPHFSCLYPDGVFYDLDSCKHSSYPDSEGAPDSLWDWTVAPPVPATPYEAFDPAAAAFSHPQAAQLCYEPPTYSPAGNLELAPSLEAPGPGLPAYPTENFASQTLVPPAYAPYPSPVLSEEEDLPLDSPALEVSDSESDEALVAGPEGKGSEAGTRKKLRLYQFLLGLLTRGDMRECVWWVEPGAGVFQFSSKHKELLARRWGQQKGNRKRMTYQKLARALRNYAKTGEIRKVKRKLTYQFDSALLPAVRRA
Sequence of ELF4 (Q99607 whole entry): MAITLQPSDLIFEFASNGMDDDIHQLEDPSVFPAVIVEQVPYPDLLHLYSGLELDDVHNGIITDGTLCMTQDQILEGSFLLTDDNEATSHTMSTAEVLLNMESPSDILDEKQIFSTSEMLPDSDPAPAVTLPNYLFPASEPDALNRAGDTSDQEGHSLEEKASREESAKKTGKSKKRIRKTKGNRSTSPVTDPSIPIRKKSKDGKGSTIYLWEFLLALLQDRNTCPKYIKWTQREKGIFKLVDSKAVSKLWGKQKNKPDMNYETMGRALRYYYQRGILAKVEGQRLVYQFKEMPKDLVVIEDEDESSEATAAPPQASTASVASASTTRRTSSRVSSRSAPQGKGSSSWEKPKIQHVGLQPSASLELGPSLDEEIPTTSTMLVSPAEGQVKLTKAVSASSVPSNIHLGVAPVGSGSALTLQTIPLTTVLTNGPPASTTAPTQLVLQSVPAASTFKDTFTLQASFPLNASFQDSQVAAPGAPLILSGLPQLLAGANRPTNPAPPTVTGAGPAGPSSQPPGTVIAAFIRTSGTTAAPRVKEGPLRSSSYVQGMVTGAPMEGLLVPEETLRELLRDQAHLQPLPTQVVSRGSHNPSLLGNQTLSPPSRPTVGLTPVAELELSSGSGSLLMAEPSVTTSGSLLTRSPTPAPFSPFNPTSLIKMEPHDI
Sequence of ETV1 (P50549 whole entry): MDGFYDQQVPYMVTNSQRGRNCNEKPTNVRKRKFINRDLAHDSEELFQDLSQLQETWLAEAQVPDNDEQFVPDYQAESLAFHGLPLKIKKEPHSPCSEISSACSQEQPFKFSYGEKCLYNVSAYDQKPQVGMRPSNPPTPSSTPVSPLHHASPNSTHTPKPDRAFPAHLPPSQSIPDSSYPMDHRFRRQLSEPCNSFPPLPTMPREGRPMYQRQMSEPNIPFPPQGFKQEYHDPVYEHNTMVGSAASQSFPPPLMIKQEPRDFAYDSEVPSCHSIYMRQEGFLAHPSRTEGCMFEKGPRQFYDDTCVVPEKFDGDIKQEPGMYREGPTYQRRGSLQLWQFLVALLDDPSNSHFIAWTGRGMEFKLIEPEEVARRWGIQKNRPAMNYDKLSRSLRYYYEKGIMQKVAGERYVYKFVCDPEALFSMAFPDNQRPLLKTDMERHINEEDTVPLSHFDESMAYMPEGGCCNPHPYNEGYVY
Sequence of ETV5 (P41161 whole entry): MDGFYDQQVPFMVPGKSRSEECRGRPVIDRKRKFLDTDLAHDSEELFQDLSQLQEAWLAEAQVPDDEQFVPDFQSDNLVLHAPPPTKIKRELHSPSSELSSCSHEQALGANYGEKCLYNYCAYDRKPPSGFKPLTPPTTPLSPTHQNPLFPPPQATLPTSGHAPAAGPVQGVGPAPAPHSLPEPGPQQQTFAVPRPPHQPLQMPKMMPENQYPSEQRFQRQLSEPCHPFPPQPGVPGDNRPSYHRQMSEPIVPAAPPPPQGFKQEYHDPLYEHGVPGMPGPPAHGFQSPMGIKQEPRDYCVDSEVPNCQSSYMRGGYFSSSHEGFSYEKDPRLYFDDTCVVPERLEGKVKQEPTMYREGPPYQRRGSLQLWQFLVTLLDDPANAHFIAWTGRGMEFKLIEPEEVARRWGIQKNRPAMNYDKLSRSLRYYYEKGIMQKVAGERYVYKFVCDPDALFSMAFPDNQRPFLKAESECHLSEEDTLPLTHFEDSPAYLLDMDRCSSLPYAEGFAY
Sequence of ELF1 (P32519 whole entry): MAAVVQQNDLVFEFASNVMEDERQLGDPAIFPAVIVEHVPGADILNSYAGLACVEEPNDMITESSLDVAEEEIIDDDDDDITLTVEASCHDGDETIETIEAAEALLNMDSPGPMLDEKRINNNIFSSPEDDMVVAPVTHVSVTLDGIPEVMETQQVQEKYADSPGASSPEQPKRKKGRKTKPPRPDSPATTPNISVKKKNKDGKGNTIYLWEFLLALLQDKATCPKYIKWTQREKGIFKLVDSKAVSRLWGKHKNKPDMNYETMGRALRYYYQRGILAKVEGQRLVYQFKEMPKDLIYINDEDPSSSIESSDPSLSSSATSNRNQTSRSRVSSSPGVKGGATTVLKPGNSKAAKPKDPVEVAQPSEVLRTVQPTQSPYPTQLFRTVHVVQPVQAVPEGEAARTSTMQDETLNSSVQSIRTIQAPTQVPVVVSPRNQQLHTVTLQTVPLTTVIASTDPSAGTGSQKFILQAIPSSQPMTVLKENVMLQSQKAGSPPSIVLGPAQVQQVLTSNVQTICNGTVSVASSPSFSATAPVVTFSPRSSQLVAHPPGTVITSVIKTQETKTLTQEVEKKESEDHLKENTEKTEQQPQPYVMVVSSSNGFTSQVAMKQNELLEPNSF

For TGTGCA, the binding signal with FLI1 was 1 fold enrichment (6-mer frequency, TF over GST control); with ELK1, 1.09 fold enrichment (6-mer frequency, TF over GST control); in the experiment with GABPA, 1.08 fold enrichment (6-mer frequency, TF over GST control); in the experiment with ERG, 1.16 fold enrichment (6-mer frequency, TF over GST control); in the experiment with ELF1, 1.08 fold enrichment (6-mer frequency, TF over GST control); with EHF it was 1.14 fold enrichment (6-mer frequency, TF over GST control). Besides, the binding signal with SPI1 is 1.08 fold enrichment (6-mer frequency, TF over GST control); with SPIB, 1.18 fold enrichment (6-mer frequency, TF over GST control); with FEV it was 1.1 fold enrichment (6-mer frequency, TF over GST control); in the experiment with ETV5, 1.15 fold enrichment (6-mer frequency, TF over GST control); in the experiment with SPIC it was 1.38 fold enrichment (6-mer frequency, TF over GST control); with ELF4, 1.11 fold enrichment (6-mer frequency, TF over GST control). Further, the binding signal with ELK4 was 1.09 fold enrichment (6-mer frequency, TF over GST control); in the experiment with ETV2, 1.01 fold enrichment (6-mer frequency, TF over GST control); with ELF3, 1.09 fold enrichment (6-mer frequency, TF over GST control); in the experiment with ETV1 it was 1.05 fold enrichment (6-mer frequency, TF over GST control).
For TTCAGT, the binding signal with FLI1 is 1.07 fold enrichment (6-mer frequency, TF over GST control); in the experiment with ELK1 it was 1.04 fold enrichment (6-mer frequency, TF over GST control); with GABPA it was 1.06 fold enrichment (6-mer frequency, TF over GST control); with ERG it was 1.03 fold enrichment (6-mer frequency, TF over GST control); in the experiment with ELF1 it was 1.09 fold enrichment (6-mer frequency, TF over GST control); with EHF, 1.04 fold enrichment (6-mer frequency, TF over GST control). Moreover, the binding signal in the experiment with SPI1 was 1.11 fold enrichment (6-mer frequency, TF over GST control); in the experiment with SPIB it was 1 fold enrichment (6-mer frequency, TF over GST control); in the experiment with ELK3, 1.02 fold enrichment (6-mer frequency, TF over GST control); with FEV it was 1.01 fold enrichment (6-mer frequency, TF over GST control); with ETV5, 1.05 fold enrichment (6-mer frequency, TF over GST control); with SPIC, 1.11 fold enrichment (6-mer frequency, TF over GST control). The binding signal with ELF4 is 1.11 fold enrichment (6-mer frequency, TF over GST control); in the experiment with ELK4, 1.1 fold enrichment (6-mer frequency, TF over GST control); with ETV2 it was 1.08 fold enrichment (6-mer frequency, TF over GST control); with ELF3, 1.08 fold enrichment (6-mer frequency, TF over GST control); with ETV1, 1.07 fold enrichment (6-mer frequency, TF over GST control).
